Compound activity: PubChem, The Scripps Research Institute Molecular Screening Center
GPR151 ag: activators of human GPR151, primary screen, cell-based, PathHunter beta-arrestin, luminescence | G-protein coupled receptor 151 (Homo sapiens), Q8TDV0 | PathHunter beta-arrestin GPR151 cells | activation, % at 11.2 µM | hit rate 1% among 650,000; in the data active = activation above about 4.9%;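 note: 0% = median of compound wells and 100% = cells with positive control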
Target sequence (Q8TDV0 whole entry, looked up): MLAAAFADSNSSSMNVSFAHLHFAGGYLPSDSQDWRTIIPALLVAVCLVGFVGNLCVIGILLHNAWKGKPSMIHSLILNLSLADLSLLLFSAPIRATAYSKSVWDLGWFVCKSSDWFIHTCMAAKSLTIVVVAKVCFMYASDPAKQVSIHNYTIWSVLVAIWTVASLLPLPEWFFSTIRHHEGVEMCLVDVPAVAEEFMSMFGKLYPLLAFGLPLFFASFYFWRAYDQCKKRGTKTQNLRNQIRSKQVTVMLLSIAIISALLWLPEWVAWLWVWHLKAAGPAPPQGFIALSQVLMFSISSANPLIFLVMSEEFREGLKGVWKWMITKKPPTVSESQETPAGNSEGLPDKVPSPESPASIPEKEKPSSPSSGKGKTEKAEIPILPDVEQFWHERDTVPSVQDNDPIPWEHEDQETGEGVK
MITF inh: MITF inhibitors, primary screen, biochemical, AlphaScreen, human; Microphthalmia-associated transcription factor (Homo sapiens), O75030; AlphaScreen MITF homodimerization, bead proximity signal; inhibition, % at 2.6 µM; hit rate 0.91% among 650,000; AID 1259374, 2018; in the data active = inhibition above about 50%;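 note: 0% = vehicle wells with protein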
TEAD-YAP inh: TEAD-YAP interaction inhibition, primary screen, TEAD-YAP interaction inhibitor project, luminescence, HEK-TIYL cells. inhibition, % at 9.12 µM. hit rate 1.4% among 640,000. TEAD-Gal4/YAP UAS-luciferase luminescence. AID 1259422, 2018; in the data active = inhibition above about 32%;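 note: 0% = median of test compound wells and 100% = reference inhibitor wells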
FBW7 activator: FBW7 E3 ligase activators, primary screen, biochemical, AlphaScreen, human. AlphaScreen FBW7–phospho-cyclin E peptide binding, activator screen. hit rate 0.13% among 650,000. normalized activity (activation), % at 26.1 µM. F-box/WD repeat-containing protein 7 (Homo sapiens), Q969H0; in the data active = normalized activity above about 1.9%;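 note: purified mutant Fbw7 with reduced substrate affinity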
MITF confirm: MITF inhibitors, retest of hits, confirmation, biochemical, AlphaScreen, triplicate; shares compounds with MITF inh; AlphaScreen MITF homodimerization, biotin/His-MITF beads; inhibition, % at 2.6 µM; hit rate 16% among 4,700; AID 1259372, 2018;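 active = inhibition above a cutoff derived from the DMSO control wells, cut at about 28% in these data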;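 note: 0% = MITF dimer wells with DMSO only; inhibitors lower the bead chemiluminescence by keeping MITF from dimerizing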
AS interf ctr: AlphaScreen optical interference compounds, counter-screen for MITF inhibitor project, biochemical, triplicate; shares compounds with MITF inh; AID 1259376, 2018; hit rate 7.6% among 4,700; LysRS AlphaScreen counterscreen, signal interference; inhibition, % at 2.6 µM;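 active = inhibition above a cutoff derived from the DMSO control wells, cut at about 30% in these data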
* = called active by the depositor; . = no result given. Only some compounds are listed: those with a hit (about 3.5% of all), similar ones and a draw of the others.

SMILES	GPR151 ag	MITF inh	TEAD-YAP inh	FBW7 activator	MITF confirm	AS interf ctr
CCN(CC)C(=O)c1cc(-c2ccc(Cl)cc2Cl)on1	0	13	-77	0	.	.
Fc1ccc(Br)cc1SCCc1ccncc1	-1	-1	5	0	.	.
CCN(Cc1ccccc1)C1CCN(Cc2ccccn2)CC1	-1	59*	4	0	-10	0
COc1cccc(C(=O)N2CCC3(CC2)CC3C(=O)NCCCc2ccccc2)c1OC (configuration not stated)	0	73*	-1	1	-3	-3
COc1cc(OC)cc(C(=O)NC(=S)Nc2cccc(C(=O)O)c2)c1	-1	2	-50	0	.	.
Cc1ccc2cccc(OS(=O)(=O)c3ccccc3C)c2n1	2	-4	6	1	.	.
COc1ccc(/C=c2\sc3nc(-c4ccncc4)nn3c2=O)cc1OC	-1	20	12	0	.	.
CN(CCN1CCOCC1)C1CCN(C(=O)CNC(=O)/C=C/c2cccs2)CC1	-1	62*	7	0	1	13
Cn1c(=NC(=O)C2=COCCO2)sc2cc(F)cc(F)c21	4	-2	-35	0	.	.
NC(=O)c1oc2ccccc2c1NC(=O)c1sc2ccccc2c1Cl	0	58*	5	0	8	6
O=C(NCCNc1ccc(Nc2cccnc2)nn1)c1ccc(F)cc1Cl	-1	-14	-2	0	.	.
CCc1ccc(NC(=O)CSc2nc3ccccc3c(=O)n2CCc2ccc(OC)c(OC)c2)cc1	0	-8	-1	0	.	.
Cc1cc(C)cc(-n2c(=O)c3sccc3n(CC(=O)NC3CCCC3)c2=O)c1	0	7	9	0	.	.
O=C(CCC(=O)c1ccc(Br)cc1)Nc1cccnc1	-1	5	-5	0	.	.
O=C1N[C@@H](CC2CCCCC2)C(=O)N2CCN(C(=O)c3cc(F)c(F)cc3F)C[C@H]12	0	5	2	0	.	.
CC(C)n1cnc2c(Nc3ccccc3)nc(Nc3ccc(N4CCOCC4)cc3)nc21	1	3	-24	0	.	.
CN(CCc1ccccn1)Cc1ccc(Cl)cc1	0	83*	4	1	-2	0
COc1ccc(NC(=O)CNCCN2CCOCC2)cc1	0	93*	-2	0	-10	-4
CC1=CC(C)(C)N(C(=O)CNCCN2CCOCC2)c2cc(C)ccc21	0	59*	5	0	9	23
Fc1ccc(CN2CCN(CC3CC4C=CC3C4)CC2)cc1 (configuration not stated)	0	79*	7	0	7	20
CCCCCC(=O)CC[C@@H]1[C@@H](C/C=C\CCCC(=O)O)[C@@H](O)C[C@@H]1O	-2	56*	.	.	0	12
COc1ccc(C)cc1NC(=O)Cc1c(C(=O)O)n(C)c2ccccc12	1	18	5	0	.	.
C=CCn1c(SCC2OCCO2)nc2cc(C(=O)NCc3ccco3)ccc2c1=O	0	67*	20	0	-4	1
CCOC(=O)c1ccc(N2NC(=O)/C(=C/c3ccc(C)o3)C2=O)cc1	1	5	7	0	.	.
Cc1nn(Cc2ccccc2)c(C)c1NC(=O)[C@H]1C[C@@H](c2ccco2)NS(=O)(=O)N1C	0	17	9	1	.	.
SMILES	GPR151 ag	MITF inh	TEAD-YAP inh	FBW7 activator	MITF confirm	AS interf ctr
CNCc1ccc(-c2ccc(Br)cc2)o1	0	11	-3	0	.	.
COC(=O)C1=CN(CC23CC4CC(CC(C4)C2)C3)C=C(C(=O)OC)C1c1ccc(F)cc1	0	65*	-3	0	-2	-2
CCOc1ccc(/C=C/c2c([N+](=O)[O-])c(=O)n(C)c(=O)n2C)cc1	1	-4	13	0	.	.
CC(=O)c1ccc(S(=O)(=O)N(CCCO)Cc2cc3cc(C)c(C)cc3[nH]c2=O)cc1	-1	74*	-3	0	5	13
Oc1ccccc1-c1ccc2cccnc2n1	-8	-1	-43	0	.	.
C[C@]12CCCCC1CCC1C2CC[C@]2(C)C(N)CCC12 (some centres not stated)	2	-2	-10	0	.	.
O=C(O)C1=NN(c2ccccn2)C(=O)CC1	-1	77*	-39	-1	-96	100*
COCCCNCCCOc1ccc(C)cc1[N+](=O)[O-]	0	64*	-4	0	1	-5
CN(CCOC(=O)/C=C/c1ccco1)Cc1ccccc1	-2	68*	2	0	62*	9
O=C(CN1CCN(CC(=O)c2ccco2)CC1)Nc1ccc2c(c1)OCCO2	-1	69*	0	-1	10	17
Cc1cc(NC(=O)CSc2nc3ccccc3c(=O)n2CCCC(=O)NCCc2ccccc2)n[nH]1	0	-4	19	0	.	.
CN1CCCN(Cc2ccc3c(c2)OCO3)CC1	3	52*	-4	0	2	1
O=C(Nc1ccc(Cl)c(Cl)c1)/C(=C/c1cccc([N+](=O)[O-])c1)NC(=O)c1ccc(F)cc1Cl	-1	6	2	0	.	.
CC(C)n1cnc2c(NCCc3ccc(O)cc3)nc(-c3ccc(C(=O)NC4CC4)cc3)nc21	-1	14	25	1	.	.
COc1cccc(CC2=NOC(C(=O)NCC(C)(C)CO)C2)c1 (configuration not stated)	0	0	1	0	.	.
CN(Cc1ccccc1)Cc1ccccn1	1	54*	-4	0	2	3
Cc1cc(NC(=O)Cn2cc([N+](=O)[O-])cn2)n(-c2ccccc2)n1	3	-3	-13	0	.	.
C/C(=N\NC(=O)CNC(=O)c1ccncc1)c1ccco1	1	-1	3	0	.	.
CC(=O)Oc1ccc2c(=O)c(Oc3ccccc3)c(C(F)(F)F)oc2c1	0	-1	-10	1	.	.
O=C(Nc1nc(-c2ccc(F)cc2)cs1)c1cc2cc(Br)cc(Br)c2oc1=O	-1	100*	3	0	2	-9
c1ccc(C(CN2CCOCC2)c2ccccc2)cc1	-1	57*	-8	0	-9	2
C[C@H]1Cc2c(-c3ccccc3)nc3c(c2CO1)CN(C(=O)Cc1cccs1)CC3	-1	-9	.	0	.	.
COc1ccc(CN2CCN(C3CCC(c4ccccc4)CC3)CC2)c(OC)c1OC (configuration not stated)	2	53*	8	0	12	22
Nc1cc(Oc2ccc(O)c(N)c2)ccc1O	3	111*	0	-1	117*	78*
CN(Cc1cnc2ccccn12)C(=O)CCc1nnc(CCc2ccccc2)o1	1	0	-1	0	.	.
CCN(CC)CCN(C)Cc1c(F)cccc1Cl	1	56*	5	0	-5	0
COc1ccc(NC(=O)CN(C)C(C)C(=O)N2CCCCC2)cc1 (configuration not stated)	2	66*	0	0	-3	12
